Out of some 68,000 compounds screened, about 2,700 (4%) showed an effect of 50% or more. What follows is part of a selection rich in strong results, with near analogues and random picks from the rest.
System: Plasmodium berghei
Experiment: Screen against P. berghei liver stage (PbLuc), transformed with Luciferase, at 2uM
Format: functional, HepG2
Settings: tested at 2 uM

Row | Compound | INHIBITION
1 | CC(NC(=O)Cn1cc(-c2ccccc2)cn1)C1CC1 (configuration not stated) | 35.65%
2 | Cc1cccc(N(CC(=O)c2ccccc2)C2=NCCCCC2)c1 | -17.7%
3 | O=C(c1ccc(F)c(F)c1)N1CCC[C@]2(C[C@@H](OCC3CC3)CO2)C1 | 13.04%
4 | CN(CC(=O)Nc1ccncc1)C1CCCN(c2cccnn2)C1 (configuration not stated) | 7.13%
5 | O=C(NC[C@H]1OC[C@@H](NC(=O)c2ccccc2)[C@@H]1O)c1ccncc1 | 25.94%
6 | Cc1cnccc1N1CCCN(C(=O)CCc2n[nH]c(C)c2C)CC1 | -40.52%
7 | CSCC(=O)N(C)Cc1cnn(-c2ccc(F)cc2)c1 | -9.65%
8 | COc1ccc(CN(C)c2ncc(S(N)(=O)=O)s2)c(OC)c1 | 67.36%
9 | Cc1nc(C2CCCN(C(=O)CCCn3cccn3)C2)sc1C (configuration not stated) | 15.67%
10 | Cc1nn(C)cc1Cn1c(=O)c(C)nc2ccccc21 | 21.57%
11 | CC(=O)N1CCN(C(=O)c2cnc(OC(C)C)c(Cl)c2)CC1 | 55.36%
12 | COCC(c1cccc(C(F)(F)F)c1)N(C)C(=O)c1ccncc1 (configuration not stated) | 14.82%
13 | CC(C1CC1)N(C)C(=O)c1ccc(-n2ncc(C#N)c2N)cc1 (configuration not stated) | 26.2%
14 | CCCNC(=O)[C@@H]1CCCN1[C@@H](C(=O)NC)C1CC1 | 40.28%
15 | Cc1c(C(C)NC2CSCCSC2)cnn1-c1ccc(F)cc1F (configuration not stated) | 81.59%
16 | Cc1ncc(CNC(=O)CCc2cccs2)c(C2CCCN2C)n1 (configuration not stated) | -14.56%
17 | CN(CCCNC(=O)c1ccc(C#N)cc1)CC(F)(F)F | 26.11%
18 | CN(CC(O)CO)C(=O)c1coc(COc2cccc(F)c2)n1 (configuration not stated) | -5.13%
19 | Cn1cnc2c1CCN(CCCOc1ccc(C#N)cc1)C2 | 40.29%
20 | CC(CNC(=O)c1cnccn1)Oc1cccc(Br)c1 (configuration not stated) | 30.75%
21 | CCNC(=O)[C@@H]1CCCN1[C@@H](C(=O)NC)c1ccccc1 | -11.34%
22 | O=S(=O)(NCCCn1cncn1)c1ccc2c(c1)CCO2 | -9.13%
23 | Brc1ccc(NCc2ccc(Cn3ccnc3)cc2)nc1 | 74.17%
24 | CC(C)CN1CCN(C(=O)c2ccn(C)c(=O)c2)CC1 | 1.36%
25 | CN1CC(=O)N(c2ccsc2)CC12CCN(C(=O)c1ccccc1)C2 (configuration not stated) | 37.45%
26 | Cc1noc(CNc2cccc(C(=O)N3CCCC(O)C3)c2)n1 (configuration not stated) | 60.9%

Row | Compound | INHIBITION
27 | Cc1oncc1C(=O)N1CC[C@H]2C[C@H](c3ccncn3)O[C@@H]2C1 | 52.34%
28 | CCOc1ncnc2c1CCN(C(=O)c1ccncc1F)CC2 | 28.85%
29 | COc1cccc(F)c1-c1nc2c([nH]1)c(C1CC1)nn2C | 21.14%
30 | O=C(C(CNCc1cccnc1)c1ccccc1)N1CCOCC1 (configuration not stated) | 17.33%
31 | Cc1ccsc1C(=O)N1CC(C(=O)NCC2CC2)C2(CCOCC2)C1 (configuration not stated) | 2.41%
32 | CCCn1ccnc1CN1CCc2[nH]cnc2C1Cc1ccccc1 (configuration not stated) | -76.22%
33 | CCOCCN1CCN(C=C2NN=C(c3occc3C)O2)CC1CC (configuration not stated) | 24.82%
34 | Cc1ccc(CN2CCC3(CC2)CC(c2cccnc2)C(=O)N3C)o1 (configuration not stated) | 8.6%
35 | CCN1CCCC(O)(CNCc2ccncc2)C1 (configuration not stated) | 50.02%
36 | NC(=O)CN1CCCN(C(=O)Cc2ccc(F)cc2)CC1 | 33.12%
37 | CSc1ccc(-c2nc(CN3CCC(NC(C)=O)CC3)c(C)o2)cc1 | -11.37%
38 | CCC(=O)NC(C)c1ccccc1C (configuration not stated) | -6.19%
39 | CC(C)(C)CN1Cc2cc3c(cc2NCCC1=O)OCO3 | -15.54%
40 | Cc1noc(C)c1CN1CCC(N(C)Cc2nnc(C3CC3)n2C)C1 (configuration not stated) | -37.68%
41 | CC(C)c1noc(OCC(=O)N2CCCCC2C)n1 (configuration not stated) | 17.48%
42 | COc1ccc(C(=O)N2CCOCC2c2[nH]ncc2C)cc1F (configuration not stated) | -53.71%
43 | FC(F)(F)c1ccnc(N2CCCN(C3CCOCC3)CC2)c1 | -26.2%
44 | Fc1ccc(-c2noc(C3COCCO3)n2)cc1F (configuration not stated) | -29.82%
45 | CN1CCc2ncc(CNc3cc(N(C)C)ncn3)n2CC1 | -14.45%
46 | COc1ncnc(N(C)C)c1NC(=O)Cc1c[nH]c2ccc(F)cc12 | 62.92%
47 | Cc1c(-c2nc(-c3cccc(CN4CCOCC4)c3)no2)cnn1C | 35.56%
48 | CC(OCC1CC1)C(=O)Nc1cccc(C(=O)Nc2ccncc2)c1 (configuration not stated) | 10.72%
49 | CCc1cnc(CNC(=O)NC2CC(C)(C)OC2(C)C)s1 (configuration not stated) | -1.45%
50 | CCNc1ncc(C(=O)NCc2ccc3nsnc3c2)cn1 | 86.69%
51 | c1cnnc(N2CCCC(NCc3cccc4c3OCO4)C2)c1 (configuration not stated) | -9.98%
52 | Cc1nc(NCCc2noc(C3CCCO3)n2)c2sccc2n1 (configuration not stated) | 49.63%
